TRHR agonist: agonists of human TRH receptor | P34981 | TRHR cells, calcium flux fluo-8, FDSS agonist mode | activation, % at 2 µM | 360,000 compounds, 0.18% hits; further: 0% is about no effect
Target sequence (P34981 whole entry, looked up): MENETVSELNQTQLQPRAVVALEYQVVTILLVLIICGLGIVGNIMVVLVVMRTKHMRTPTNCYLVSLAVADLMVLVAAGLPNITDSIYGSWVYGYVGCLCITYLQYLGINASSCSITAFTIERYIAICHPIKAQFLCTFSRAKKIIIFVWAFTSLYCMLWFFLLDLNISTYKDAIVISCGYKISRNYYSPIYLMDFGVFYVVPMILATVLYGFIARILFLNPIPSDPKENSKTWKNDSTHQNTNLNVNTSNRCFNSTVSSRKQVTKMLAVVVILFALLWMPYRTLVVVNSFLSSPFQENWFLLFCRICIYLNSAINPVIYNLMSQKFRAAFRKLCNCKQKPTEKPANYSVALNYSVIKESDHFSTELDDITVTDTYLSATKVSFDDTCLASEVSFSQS
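Fluo-8-loaded TRHR cells; 10 s baseline, compound added, kinetic Ca2+ fluorescence read 1/s, agonist mode.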
D1 PAM: enhances dopamine response at the human D1 receptor. P21728. HEK293 TREx D1 cells, calcium flux, dopamine EC20 potentiation. potentiation, % at 10 µM. 360,000 compounds, 0.036% hits. AID 504651; in the data active means potentiation above about 30%; further: 0% is about no effect
D1 antag: antagonists of human D1 dopamine receptor | activity change, negative = inhibition, % at 10 µM | 360,000 compounds, 3.2% hits | HEK293 TREx D1 cells, calcium flux, dopamine EC80; active compounds read low | P21728; in the data active means activity change below about -30%; further: on the % scale 0 is the no-effect control and ±100 the full control effect
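Tetracycline-induced HEK293 T-REx cells with force-coupled D1 receptor were loaded with a no-wash calcium dye. Compound was added after a 10 s baseline and read kinetically for 180 s; EC80 dopamine was then added and calcium flux followed another 180 s.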
D1 agonist: human D1 receptor agonism; P21728; HEK293 T-REx D1 cells, calcium flux, agonist mode; activation, % at 2 µM; 360,000 compounds, 1% hits; AID 504660; further: 0% is about no effect
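Tetracycline-induced HEK293 TREx D1 cells, force-coupled to calcium signalling, were dye-loaded with a no-wash calcium kit. Compound was pin-added after a 10 s baseline. Fluorescence was read kinetically at 1 cycle/s for 180 s, with calcium rises flagged as agonism.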
TRHR PAM: TRH receptor (human) allosteric enhancement; P34981; TRHR cells, fluo-8 calcium fluorescence, EC20 TRH enhancement; enhancement, % at 2 µM; 360,000 compounds, 0.66% hits; AID 493056; in the data active means enhancement above about 30%; further: 0% is about no effect
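Enhancer read-out: after compound pinning and an initial kinetic agonist-mode read, an EC20 of TRH (10 nM final) was injected and fluo-8 calcium signal (Ex 480/Em 530) followed at 1 s/cycle for 100 cycles in TRHR-expressing cells.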
Active calls of the source: *; ! = not confirmed by another sample. A selection: hits, their analogues and other compounds. The true share with any hit is near 4.7%. Unless noted, no stated cut-off is given here; in the data, active means activation above about 30%; inactive means the rest.

SMILES	TRHR agonist	D1 PAM	D1 antag	D1 agonist	TRHR PAM
Nc1cccc2c(=O)c3ccccc3[nH]c12	1	-4	9	1	-1
O=C(NCc1ccc(Cl)cc1)C1CCN(S(=O)(=O)c2ccc3c(c2)CCCN3C(=O)C2CCC2)CC1	0	-5	-6	5	-5
Cc1ccccc1NC(=O)Cn1c(SCC(=O)Nc2ccc(F)cc2)nc2ccccc21	0	0	-80*	1	-2
CCOc1ccc(OCc2ccc(C(=O)N(CC)CC)cc2)cc1	0	-6	-42*	16	-3
O=C(CCSc1nnc2ccc3ccccc3n12)Nc1ccc(F)cc1	0	-6	-9	4	4
O=C(CN1C(=O)c2ccc([N+](=O)[O-])cc2C1=O)NC1CCS(=O)(=O)C1 (stereo unspecified)	0	0	-2	1	2
CCOC(=O)C1CCCN(S(=O)(=O)c2ccc3[nH]c(=O)oc3c2)C1 (stereo unspecified)	0	0	-41*	1	-2
CCCC(=O)Nc1nc(C)c(C(C)=O)s1	-1	-1	-3	1	-4
COc1ccc(Cc2nnc(NC(=O)CSc3ccc(Cl)cc3)s2)cc1OC	3	2	64	98*	29
Cn1cc(CN2CCC(CO)(CCCc3ccccc3)CC2)c(-c2ccccc2)n1	-1	-5	-2	47*	-8
CCOc1cccc(C(=O)N(Cc2ccc(N(C)C)cc2)CC2CCCO2)c1 (stereo unspecified)	-2	0	0	5	-1
Cc1cc(C)cc(N(CC(=O)NCc2ccc(F)cc2)C(=O)CCC(=O)Nc2ccccn2)c1	-1	-3	14	4	2
Cc1n[nH]c(=S)c2nn(-c3ccccc3)c(C)c12	-1	-9	-33*	1	-1
COc1cccc(C2CC(c3cccs3)=NN2S(C)(=O)=O)c1 (stereo unspecified)	-2	0	-2	3	-2
CCCN(CCC)CC(O)Cn1cc(/C=C/C(=O)c2ccc(Br)cc2)c2ccccc21 (stereo unspecified)	5	-3	-13	33*	1
Cc1[nH]c2ccccc2c1-c1nc2ccccc2[nH]1	-1	-12	-77*	14	7
COc1cc(C(=O)Nc2ccccc2-c2nc(-c3ccccc3)no2)cc(OC)c1OC	50*	-5	-12	1	6
CCOc1ccc2nc(SCC(=O)Nc3ccc(F)cc3)nc(-c3ccccc3)c2c1	1	-1	15	2	0
O=S(=O)(c1ccc2c(c1)OCCO2)N1CCN(S(=O)(=O)c2ccccc2OC(F)(F)F)CC1	1	-3	-25	7	1
Cc1ccc(S(=O)(=O)NC2c3cccc4cccc(c34)C2Sc2nc(C)cc(C)n2)cc1 (stereo unspecified)	0	1	5	1	-1
Cn1c(=O)c2c(nc(NCCCO)n2CCc2ccccc2)n(C)c1=O	0	2	2	1	6
CC(Sc1nnc(COc2ccc3ccccc3c2)n1C)C(=O)O (stereo unspecified)	0	1	-11	1	-4
CCOc1ccccc1NC(=O)CN(C)S(=O)(=O)c1ccc(C(=O)N2CCOCC2)s1	-1	-1	-26	0	-4
Cc1n[nH]c(=S)n1/N=C/c1ccc(OCc2ccc(Cl)cc2)cc1	0	-2	-34*	1	0
Cc1ccccc1-c1noc(CSc2nnc(-c3ccncc3)n2-c2ccc(F)cc2)n1	0	-5	-5	1	-3
SMILES	TRHR agonist	D1 PAM	D1 antag	D1 agonist	TRHR PAM
CC(C)N=C(NC#N)SCc1ccccc1	-1	-4	-47*	2	-3
Cc1c(N2C(=O)/C(=C\c3ccc(N(C)C)cc3)N(C)C2=S)c(=O)n(-c2ccccc2)n1C	16	0	7	38*	6
CNc1nc(-c2ccc3c(c2)CCN3C(=O)c2ccc(F)cc2)cs1	0	-10	-38*	9	-2
COc1cccc(NC(=O)C2CCCN(S(=O)(=O)c3cccc4cccnc34)C2)c1 (stereo unspecified)	0	-2	-35*	1	4
Cc1ccc(Cn2c(SCc3ccc(C(=O)N4CCCCC4)cc3)nc3ccncc32)cc1	-1	-4	5	3	0
CC(C)(C)OC(=O)N1CCC(c2c(C(=O)NCCN3CCC(Cc4ccccc4)CC3)cnn2-c2cccc(Cl)c2)CC1	3	4	4	21	11
O=C(CCCCCl)Nc1c2c(nc3ccccc13)CCC2	0	0	20	1	-4
COc1ccc2c(=O)c(Oc3ccc(C(=O)O)cc3)c(C(F)(F)F)oc2c1	0	-7	-30*	3	-12
O=C(Cn1ncc2c3ccccc3n(Cc3ccccc3F)c2c1=O)NC1CCCCCC1	0	-2	15	2	-2
CN(C(=O)c1ccc(Oc2ccc([N+](=O)[O-])cc2)cc1)C1CCCCC1	0	-3	-35*	11	-14
Cc1ccc(NC(=O)CN2C(=O)c3ccccc3C2=O)cc1	0	-5	-2	1	40*
CCOc1ccc2nc(/N=C/c3nc(-c4ccc(Br)cc4)oc3O)sc2c1	20	-11	9	37*	-4
Cc1noc(C)c1COC(=O)CCc1nc2ccccc2s1	-1	-1	-32*	2	1
CC(=O)N1CCN(c2nc(N)c(C#N)c(CC#N)c2C#N)CC1	1	-11	-65*	2	1
Cc1ccc(SCCNC(=O)/C=C/c2ccc([N+](=O)[O-])cc2)cc1	0	-9	-12	3	3
CSc1ccccc1NC(=O)CN(C)Cc1ccc(Br)cc1	0	-6	13	8	-3
CCOC(=O)c1c(NC(=O)CN2C(=O)NC(C)(c3ccc(OC(F)F)cc3)C2=O)sc(C)c1C (stereo unspecified)	3	-1	21	31*	3
CCc1nn(CC(=O)NCc2ccc(C)cc2)c(=O)c2cc3occc3n12	-1	-4	-22	-2	6
Cc1ccccc1Cn1nc(C)c(NC(=O)c2cc3n(n2)C(C(F)F)CC(C(F)F)N3)c1C (stereo unspecified)	0	-2	-51*	-1	6
CC(CN(C)C)CN1c2ccccc2CCc2ccccc21 (stereo unspecified)	3	-12	-81*	12	-6
O=C(CN1C(=O)NC2(CCCC2)C1=O)OCc1ccccc1	0	-6	-16	0	-10
CCN1C(=S)N[C@@H](CCc2ccccc2)C(C(=O)OC)=C1C	-1	-4	-31*!	2	5
O=C(Nc1cccc2cccnc12)OCc1ccccc1	0	2	2	4	1
O=C(COC(=O)c1ccccc1C(=O)c1ccc(Cl)c([N+](=O)[O-])c1)NC1CC1	-1	-9	-41*	-1	-8
